From ChEMBL document CHEMBL1961873, “Compounds: GSK PKIS; Assays: Nanosyn kinase panel” (2012)

What was measured:
[1] = target: 5'-AMP-activated protein kinase catalytic subunit alpha-2 (Homo sapiens) (UniProt P54646); settings: at 1 µM
[2] = target: T1, NUAK family SNF1-like kinase 1 (Homo sapiens) (UniProt O60285); settings: at 0.1 µM
T1 sequence (whole entry): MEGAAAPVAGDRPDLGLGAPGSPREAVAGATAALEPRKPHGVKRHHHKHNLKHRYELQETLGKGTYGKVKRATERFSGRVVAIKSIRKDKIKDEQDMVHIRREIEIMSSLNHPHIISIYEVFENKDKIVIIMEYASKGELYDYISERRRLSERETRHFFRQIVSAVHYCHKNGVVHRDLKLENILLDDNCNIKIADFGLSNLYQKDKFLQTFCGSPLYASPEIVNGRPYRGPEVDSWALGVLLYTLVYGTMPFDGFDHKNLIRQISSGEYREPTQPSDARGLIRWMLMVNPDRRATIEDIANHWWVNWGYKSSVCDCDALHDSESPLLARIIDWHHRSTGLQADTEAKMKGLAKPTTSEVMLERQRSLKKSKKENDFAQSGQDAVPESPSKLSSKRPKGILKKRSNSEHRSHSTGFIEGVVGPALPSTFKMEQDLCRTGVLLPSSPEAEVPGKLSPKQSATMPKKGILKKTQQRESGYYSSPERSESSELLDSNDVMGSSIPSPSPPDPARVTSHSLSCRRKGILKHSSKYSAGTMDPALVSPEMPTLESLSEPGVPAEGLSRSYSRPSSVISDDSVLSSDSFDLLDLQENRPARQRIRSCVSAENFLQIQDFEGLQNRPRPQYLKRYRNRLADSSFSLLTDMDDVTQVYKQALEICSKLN

[3] = target: T1, NUAK family SNF1-like kinase 1 (Homo sapiens); settings: at 1 µM
[4] = target: T2, Serine/threonine-protein kinase BRSK1 (Homo sapiens) (UniProt Q8TDC3); settings: at 0.1 µM
T2 sequence (whole entry): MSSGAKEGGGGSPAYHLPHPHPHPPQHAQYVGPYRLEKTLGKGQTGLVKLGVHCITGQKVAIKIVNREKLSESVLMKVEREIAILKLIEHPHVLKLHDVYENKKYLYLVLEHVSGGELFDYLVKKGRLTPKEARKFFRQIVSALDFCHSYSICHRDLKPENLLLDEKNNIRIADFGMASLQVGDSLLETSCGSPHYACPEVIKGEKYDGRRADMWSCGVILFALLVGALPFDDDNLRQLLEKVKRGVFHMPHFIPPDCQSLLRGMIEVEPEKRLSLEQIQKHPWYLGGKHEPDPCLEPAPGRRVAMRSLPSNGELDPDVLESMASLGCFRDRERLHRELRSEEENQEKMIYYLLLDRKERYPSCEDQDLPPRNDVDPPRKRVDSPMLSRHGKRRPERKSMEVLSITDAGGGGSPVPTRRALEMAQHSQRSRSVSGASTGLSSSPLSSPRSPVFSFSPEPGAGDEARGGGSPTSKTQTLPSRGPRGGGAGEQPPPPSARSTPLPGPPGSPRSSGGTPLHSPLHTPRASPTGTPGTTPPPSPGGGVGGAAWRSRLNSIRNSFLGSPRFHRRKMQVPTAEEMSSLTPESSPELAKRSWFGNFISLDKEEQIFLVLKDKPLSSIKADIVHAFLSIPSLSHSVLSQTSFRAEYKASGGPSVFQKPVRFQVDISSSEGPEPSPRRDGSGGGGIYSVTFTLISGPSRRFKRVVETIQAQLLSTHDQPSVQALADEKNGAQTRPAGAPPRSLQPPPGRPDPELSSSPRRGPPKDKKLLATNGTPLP

[5] = target: T2, Serine/threonine-protein kinase BRSK1 (Homo sapiens); settings: at 1 µM
[6] = target: T3, Serine/threonine-protein kinase BRSK2 (Homo sapiens) (UniProt Q8IWQ3); settings: at 0.1 µM
T3 sequence (whole entry): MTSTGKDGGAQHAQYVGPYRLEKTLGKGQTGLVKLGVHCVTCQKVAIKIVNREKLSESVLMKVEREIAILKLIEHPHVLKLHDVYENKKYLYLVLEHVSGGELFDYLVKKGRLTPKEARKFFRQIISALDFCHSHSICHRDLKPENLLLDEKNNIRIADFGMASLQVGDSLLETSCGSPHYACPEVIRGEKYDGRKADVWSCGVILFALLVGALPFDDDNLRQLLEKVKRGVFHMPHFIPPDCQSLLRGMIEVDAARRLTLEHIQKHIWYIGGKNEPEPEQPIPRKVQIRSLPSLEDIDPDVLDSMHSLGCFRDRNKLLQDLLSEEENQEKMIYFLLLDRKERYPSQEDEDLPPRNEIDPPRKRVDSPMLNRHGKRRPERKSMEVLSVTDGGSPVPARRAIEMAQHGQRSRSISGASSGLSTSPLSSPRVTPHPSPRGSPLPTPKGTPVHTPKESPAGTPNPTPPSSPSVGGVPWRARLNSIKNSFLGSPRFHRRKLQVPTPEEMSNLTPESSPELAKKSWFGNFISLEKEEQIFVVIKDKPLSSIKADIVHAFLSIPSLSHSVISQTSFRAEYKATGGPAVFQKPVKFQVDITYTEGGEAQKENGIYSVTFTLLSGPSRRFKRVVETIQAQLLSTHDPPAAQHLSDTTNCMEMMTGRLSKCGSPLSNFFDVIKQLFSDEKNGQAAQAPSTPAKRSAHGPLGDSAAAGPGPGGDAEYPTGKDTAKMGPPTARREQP

[7] = target: T3, Serine/threonine-protein kinase BRSK2 (Homo sapiens); settings: at 1 µM
[8] = target: Calcium/calmodulin-dependent protein kinase type 1D (Homo sapiens) (UniProt Q8IU85); settings: at 0.1 µM
[9] = target: Calcium/calmodulin-dependent protein kinase type 1D (Homo sapiens) (UniProt Q8IU85); settings: at 1 µM
[10] = target: Calcium/calmodulin-dependent protein kinase type II subunit alpha (Homo sapiens) (UniProt Q9UQM7); settings: at 0.1 µM
[11] = target: Calcium/calmodulin-dependent protein kinase type II subunit alpha (Homo sapiens) (UniProt Q9UQM7); settings: at 1 µM
[12] = target: Calcium/calmodulin-dependent protein kinase type II subunit delta (Homo sapiens) (UniProt Q13557); settings: at 0.1 µM
[13] = target: Calcium/calmodulin-dependent protein kinase type II subunit delta (Homo sapiens) (UniProt Q13557); settings: at 1 µM
[14] = target: T4, Calcium/calmodulin-dependent protein kinase type IV (Homo sapiens) (UniProt Q16566); settings: at 0.1 µM
T4 sequence (whole entry): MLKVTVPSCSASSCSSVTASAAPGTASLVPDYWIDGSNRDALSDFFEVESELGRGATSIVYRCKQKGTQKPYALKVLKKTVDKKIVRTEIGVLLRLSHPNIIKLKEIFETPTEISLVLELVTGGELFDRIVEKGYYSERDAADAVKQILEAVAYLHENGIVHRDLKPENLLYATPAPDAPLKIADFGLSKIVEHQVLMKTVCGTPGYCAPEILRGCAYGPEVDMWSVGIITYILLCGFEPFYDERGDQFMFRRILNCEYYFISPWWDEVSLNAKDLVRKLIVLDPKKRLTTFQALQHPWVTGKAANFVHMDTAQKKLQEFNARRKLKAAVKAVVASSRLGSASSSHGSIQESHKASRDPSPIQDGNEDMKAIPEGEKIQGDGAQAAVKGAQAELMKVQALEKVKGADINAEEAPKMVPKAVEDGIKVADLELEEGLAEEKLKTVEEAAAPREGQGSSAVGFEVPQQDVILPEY

[15] = target: T4, Calcium/calmodulin-dependent protein kinase type IV (Homo sapiens); settings: at 1 µM
[16] = target: T5, Serine/threonine-protein kinase Chk1 (Homo sapiens) (UniProt O14757); settings: at 0.1 µM
T5 sequence (whole entry): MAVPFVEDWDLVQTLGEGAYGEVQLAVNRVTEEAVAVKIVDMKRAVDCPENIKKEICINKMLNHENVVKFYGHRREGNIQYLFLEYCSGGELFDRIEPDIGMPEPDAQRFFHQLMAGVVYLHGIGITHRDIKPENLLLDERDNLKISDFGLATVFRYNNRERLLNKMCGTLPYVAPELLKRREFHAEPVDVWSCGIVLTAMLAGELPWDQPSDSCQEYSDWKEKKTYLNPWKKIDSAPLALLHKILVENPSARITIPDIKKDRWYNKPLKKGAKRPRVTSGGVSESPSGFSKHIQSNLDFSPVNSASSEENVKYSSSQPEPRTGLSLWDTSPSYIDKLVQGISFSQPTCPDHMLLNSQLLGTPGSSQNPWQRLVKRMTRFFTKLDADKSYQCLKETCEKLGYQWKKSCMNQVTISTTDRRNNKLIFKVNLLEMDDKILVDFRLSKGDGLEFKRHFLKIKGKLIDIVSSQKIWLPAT

[17] = target: T5, Serine/threonine-protein kinase Chk1 (Homo sapiens); settings: at 1 µM
[18] = target: Serine/threonine-protein kinase Chk2 (Homo sapiens) (UniProt O96017); settings: at 0.1 µM
[19] = target: Serine/threonine-protein kinase Chk2 (Homo sapiens) (UniProt O96017); settings: at 1 µM
[20] = target: Death-associated protein kinase 1 (Homo sapiens) (UniProt P53355); settings: at 0.1 µM;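 also: reported figure is the mean inhibition of DAPK1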
Death-associated protein kinase 1 (Homo sapiens), sequence (P53355 whole entry, looked up): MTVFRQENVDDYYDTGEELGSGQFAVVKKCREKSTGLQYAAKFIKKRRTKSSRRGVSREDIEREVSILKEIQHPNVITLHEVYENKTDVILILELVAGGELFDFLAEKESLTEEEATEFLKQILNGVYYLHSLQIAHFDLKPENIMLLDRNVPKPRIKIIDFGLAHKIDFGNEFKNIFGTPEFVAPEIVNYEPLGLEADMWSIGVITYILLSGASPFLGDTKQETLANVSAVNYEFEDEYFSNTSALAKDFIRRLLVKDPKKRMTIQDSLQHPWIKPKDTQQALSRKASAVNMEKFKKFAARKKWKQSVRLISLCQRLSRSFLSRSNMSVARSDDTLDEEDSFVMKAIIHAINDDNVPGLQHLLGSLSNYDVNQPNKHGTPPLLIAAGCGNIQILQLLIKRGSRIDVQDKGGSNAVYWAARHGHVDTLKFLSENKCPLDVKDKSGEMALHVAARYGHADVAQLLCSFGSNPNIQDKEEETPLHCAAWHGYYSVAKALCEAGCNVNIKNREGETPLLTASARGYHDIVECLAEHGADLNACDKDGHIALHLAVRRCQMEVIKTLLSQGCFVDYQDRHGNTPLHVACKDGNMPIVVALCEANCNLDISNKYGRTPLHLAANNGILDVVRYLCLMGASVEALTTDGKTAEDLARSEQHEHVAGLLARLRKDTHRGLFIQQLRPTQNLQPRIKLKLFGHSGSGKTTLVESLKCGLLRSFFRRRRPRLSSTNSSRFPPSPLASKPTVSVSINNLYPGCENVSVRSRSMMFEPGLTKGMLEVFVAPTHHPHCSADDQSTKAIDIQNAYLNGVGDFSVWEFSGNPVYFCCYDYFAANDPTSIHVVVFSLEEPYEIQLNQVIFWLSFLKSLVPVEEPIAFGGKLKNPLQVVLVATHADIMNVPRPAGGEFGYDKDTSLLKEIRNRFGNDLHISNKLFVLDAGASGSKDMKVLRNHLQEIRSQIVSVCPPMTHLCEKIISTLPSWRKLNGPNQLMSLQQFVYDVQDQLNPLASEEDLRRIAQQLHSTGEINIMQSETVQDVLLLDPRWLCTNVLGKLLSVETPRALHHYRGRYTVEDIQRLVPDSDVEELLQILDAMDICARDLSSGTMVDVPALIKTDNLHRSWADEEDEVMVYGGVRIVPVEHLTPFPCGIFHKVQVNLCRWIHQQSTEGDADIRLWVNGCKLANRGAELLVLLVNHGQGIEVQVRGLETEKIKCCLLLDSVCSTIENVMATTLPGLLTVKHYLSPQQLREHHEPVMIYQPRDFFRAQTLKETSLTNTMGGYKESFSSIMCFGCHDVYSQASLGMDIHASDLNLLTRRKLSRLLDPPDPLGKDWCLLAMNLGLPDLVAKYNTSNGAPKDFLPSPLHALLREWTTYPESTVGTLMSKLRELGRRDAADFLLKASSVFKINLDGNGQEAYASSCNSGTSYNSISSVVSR

Calcium/calmodulin-dependent protein kinase type 1D (Homo sapiens), sequence (Q8IU85 whole entry, looked up): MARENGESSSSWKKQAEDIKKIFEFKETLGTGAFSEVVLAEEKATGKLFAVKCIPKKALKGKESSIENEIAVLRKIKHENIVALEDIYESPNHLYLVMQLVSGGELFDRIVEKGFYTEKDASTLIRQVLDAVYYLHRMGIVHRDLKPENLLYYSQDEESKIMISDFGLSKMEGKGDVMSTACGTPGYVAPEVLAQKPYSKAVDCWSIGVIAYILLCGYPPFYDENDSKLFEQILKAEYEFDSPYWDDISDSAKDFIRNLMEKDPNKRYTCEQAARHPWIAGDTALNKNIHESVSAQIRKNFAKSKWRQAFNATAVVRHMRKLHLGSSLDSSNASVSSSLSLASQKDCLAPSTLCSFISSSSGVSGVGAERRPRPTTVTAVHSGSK
Calcium/calmodulin-dependent protein kinase type II subunit alpha (Homo sapiens), sequence (Q9UQM7 whole entry): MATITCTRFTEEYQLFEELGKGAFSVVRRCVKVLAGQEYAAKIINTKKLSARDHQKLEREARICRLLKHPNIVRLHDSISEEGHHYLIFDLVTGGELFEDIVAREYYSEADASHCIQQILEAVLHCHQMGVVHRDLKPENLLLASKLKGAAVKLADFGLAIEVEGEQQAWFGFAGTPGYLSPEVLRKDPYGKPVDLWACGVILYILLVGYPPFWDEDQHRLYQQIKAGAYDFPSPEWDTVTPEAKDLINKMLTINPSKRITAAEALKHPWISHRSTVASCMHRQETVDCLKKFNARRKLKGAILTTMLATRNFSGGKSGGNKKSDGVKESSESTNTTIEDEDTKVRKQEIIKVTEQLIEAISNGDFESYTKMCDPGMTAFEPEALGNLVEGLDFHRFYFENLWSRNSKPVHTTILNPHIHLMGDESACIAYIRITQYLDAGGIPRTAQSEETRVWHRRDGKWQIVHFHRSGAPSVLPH
5'-AMP-activated protein kinase catalytic subunit alpha-2 (Homo sapiens), sequence (P54646 whole entry, looked up): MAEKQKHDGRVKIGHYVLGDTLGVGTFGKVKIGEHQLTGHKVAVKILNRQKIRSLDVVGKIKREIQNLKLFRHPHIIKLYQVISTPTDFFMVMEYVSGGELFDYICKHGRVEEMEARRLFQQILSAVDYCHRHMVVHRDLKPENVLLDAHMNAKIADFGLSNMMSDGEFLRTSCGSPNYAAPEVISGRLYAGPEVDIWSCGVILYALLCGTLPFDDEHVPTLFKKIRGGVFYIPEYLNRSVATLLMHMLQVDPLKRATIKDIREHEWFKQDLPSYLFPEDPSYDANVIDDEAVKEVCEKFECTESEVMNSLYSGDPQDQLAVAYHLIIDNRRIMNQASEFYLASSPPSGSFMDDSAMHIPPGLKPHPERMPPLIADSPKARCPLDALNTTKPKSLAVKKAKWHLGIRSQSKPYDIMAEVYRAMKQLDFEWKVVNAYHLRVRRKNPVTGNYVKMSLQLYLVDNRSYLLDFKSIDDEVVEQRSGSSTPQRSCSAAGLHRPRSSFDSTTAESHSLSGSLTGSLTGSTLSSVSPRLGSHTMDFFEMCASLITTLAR
Calcium/calmodulin-dependent protein kinase type II subunit delta (Homo sapiens), sequence (Q13557 whole entry): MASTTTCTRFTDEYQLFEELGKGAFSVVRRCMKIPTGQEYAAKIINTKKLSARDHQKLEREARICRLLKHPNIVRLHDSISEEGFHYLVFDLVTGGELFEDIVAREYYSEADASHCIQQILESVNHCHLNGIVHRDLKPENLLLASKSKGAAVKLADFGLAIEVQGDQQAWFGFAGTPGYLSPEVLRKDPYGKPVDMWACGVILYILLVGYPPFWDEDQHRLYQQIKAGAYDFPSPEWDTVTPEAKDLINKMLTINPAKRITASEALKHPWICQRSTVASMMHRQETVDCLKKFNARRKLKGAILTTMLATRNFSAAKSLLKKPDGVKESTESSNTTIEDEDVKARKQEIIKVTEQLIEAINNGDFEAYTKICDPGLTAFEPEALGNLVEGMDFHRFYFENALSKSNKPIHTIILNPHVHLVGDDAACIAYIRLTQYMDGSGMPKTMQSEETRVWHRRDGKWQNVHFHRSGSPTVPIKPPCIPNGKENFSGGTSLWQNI
Serine/threonine-protein kinase Chk2 (Homo sapiens), sequence (O96017 whole entry): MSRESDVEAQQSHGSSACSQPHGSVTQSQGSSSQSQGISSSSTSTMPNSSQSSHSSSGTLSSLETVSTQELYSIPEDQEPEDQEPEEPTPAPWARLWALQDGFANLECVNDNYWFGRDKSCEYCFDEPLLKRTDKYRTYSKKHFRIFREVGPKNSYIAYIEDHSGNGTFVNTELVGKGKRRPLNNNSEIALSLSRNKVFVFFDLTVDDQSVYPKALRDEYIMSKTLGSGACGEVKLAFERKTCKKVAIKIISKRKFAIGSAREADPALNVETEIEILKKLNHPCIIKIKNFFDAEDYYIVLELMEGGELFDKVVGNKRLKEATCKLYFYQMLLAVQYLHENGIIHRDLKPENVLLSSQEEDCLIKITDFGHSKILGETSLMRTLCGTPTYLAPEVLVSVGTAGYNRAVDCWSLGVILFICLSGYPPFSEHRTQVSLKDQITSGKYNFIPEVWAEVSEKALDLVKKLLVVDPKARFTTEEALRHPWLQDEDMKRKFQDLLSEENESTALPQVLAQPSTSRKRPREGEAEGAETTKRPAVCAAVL

Compound	inhibition [1]	inhibition [2]	inhibition [3]	inhibition [4]	inhibition [5]	inhibition [6]	inhibition [7]	inhibition [8]	inhibition [9]	inhibition [10]	inhibition [11]	inhibition [12]	inhibition [13]	inhibition [14]	inhibition [15]	inhibition [16]	inhibition [17]	inhibition [18]	inhibition [19]	inhibition [20]
NS(=O)(=O)c1ccc(N/N=C2\C(=O)Nc3ccc4ncccc4c32)cc1	62.2%	79.8%	85.4%	46%	76%	60.4%	80.7%	2.62%	9.02%	2.95%	7.93%	4.26%	18.3%	1.9%	2.53%	7.46%	41.1%	5%	26.3%	10.9%
CC(=O)Nc1cccc(C#Cc2cncnc2Nc2ccc(OCc3cccc(F)c3)c(Cl)c2)c1	2.19%	1.95%	7.23%	2.55%	1.82%	1.34%	0.36%	2.97%	3.77%	4.42%	4.52%	4.28%	3.37%	1.57%	3.24%	-1.89%	-3.6%	-2.67%	-1.77%	-6.34%
Fc1ccc(-c2nn3ncccc3c2-c2ccnc(Nc3ccc4c(c3)OCCO4)n2)cc1	4.39%	-3.69%	-0.79%	0.48%	-0.53%	0.21%	-0.44%	-0.07%	8.91%	3.81%	4.05%	3.8%	5.51%	0.98%	1.52%	1.26%	-1.02%	3.9%	5.77%	0.23%
CCn1c(-c2nonc2N)nc2c(C#CC(C)(C)O)nc(OC[C@H](N)c3ccccc3)cc21	15%	7%	47.3%	0.45%	1.15%	-0.02%	5.58%	0.96%	4.5%	2.34%	6.26%	4.52%	8.64%	-0.61%	4.09%	2.81%	9.89%	4.7%	11.3%	2.88%
Nc1nc(-c2ccc(F)cc2)c(-c2ccc3ncccc3n2)s1	3.37%	3.85%	7.09%	1.97%	3.32%	2.41%	5.28%	0.67%	0.5%	4.42%	4.65%	4.16%	4.81%	-0.44%	-0.24%	3.9%	5.94%	3.09%	4.06%	4.26%
FC(F)(F)c1cccc(-c2nn3ncccc3c2-c2ccnc(Nc3ccc4c(c3)OCCO4)n2)c1	4.13%	1.51%	5.87%	3.69%	2.81%	2.37%	2.54%	-0.54%	1.75%	1.98%	2.43%	1.59%	3.33%	0.49%	0.92%	1.89%	2.98%	1.74%	3.43%	2.28%
CNC(=O)c1cncc(/C=C/c2ccccc2Cl)c1	-0.38%	4.61%	4.26%	0.56%	8.62%	0.31%	8.91%	0.88%	-1.08%	1.53%	1.63%	-0.13%	-0.98%	-3.66%	-4.17%	1.43%	3.35%	-0.6%	1.77%	2.15%
